# Assay outcomes: PubChem, The Scripps Research Institute Molecular Screening Center
# Sampled rows, rich in hits. Any-hit rate of the full collection: about 2.3%.
# CHO-K1 Ca antag: counter-screen for M1 antagonists: effect in parental CHO-K1 cells. ATP-induced calcium, Fluo-8 fluorescence. inhibition, % at 3 µM. 360,000 tested, 0.6% active. AID 602250;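 active means inhibition above a per-plate cutoff, the plate's mean sample inhibition plus 3 SD, cut at about 24% in these data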;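 further: 0% = DMSO plus EC80 ATP and 100% = DMSO alone without ATP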
# M1 PAM: potentiates human M1 receptor response to acetylcholine; CHO-K1 hM1, Fluo-8 calcium fluorescence, ACh EC20; 0% = ACh EC20, 100% = maximal ACh; activation, % at 3 µM; 360,000 tested, 0.088% active; AID 588819; in the data active means activation above about 19%, passing the limit was not always enough
# Target sequence (P11229 whole entry, looked up): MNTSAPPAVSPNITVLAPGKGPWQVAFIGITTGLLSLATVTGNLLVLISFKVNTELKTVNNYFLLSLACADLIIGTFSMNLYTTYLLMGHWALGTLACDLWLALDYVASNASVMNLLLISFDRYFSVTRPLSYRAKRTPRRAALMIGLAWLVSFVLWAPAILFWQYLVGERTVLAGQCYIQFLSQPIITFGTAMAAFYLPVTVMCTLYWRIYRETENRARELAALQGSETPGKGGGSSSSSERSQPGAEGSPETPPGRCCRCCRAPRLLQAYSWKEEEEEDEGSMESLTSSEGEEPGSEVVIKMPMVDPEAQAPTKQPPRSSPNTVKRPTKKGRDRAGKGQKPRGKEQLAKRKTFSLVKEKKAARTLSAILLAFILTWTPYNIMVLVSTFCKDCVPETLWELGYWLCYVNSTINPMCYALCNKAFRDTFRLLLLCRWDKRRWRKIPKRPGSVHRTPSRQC
# M1 antag: human CHRM1 antagonism; P11229; CHO-K1 hM1, Fluo-8 calcium fluorescence, ACh EC80 antagonist; inhibition, % at 3 µM; 360,000 tested, 1.3% active; AID 588852;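 active means percent inhibition above its own plate's cutoff, namely the mean of that plate's compound wells plus 3 SD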;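 further: peak over basal fluorescence ratio during 140 s after agonist addition; 0% = ACh EC80 plus DMSO and 100% = DMSO alone without agonist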
# M1 ag parental: counter-screen for M1 agonists: effect in parental CHO-K1 cells | 360,000 tested, 0.48% active | activation, % at 3 µM | Fluo-8 calcium fluorescence; scaled to maximal ATP response, vehicle zero | AID 602248; in the data active means activation above about 15%;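 further: untransfected CHO-K1 host cells lacking M1 receptor as counterscreen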
# M1 ag: agonists of human M1 muscarinic receptor; P11229; CHO-K1 hM1, Fluo-8 calcium fluorescence, agonist mode; 0% DMSO, 100% acetylcholine EC100; activation, % at 3 µM; 360,000 tested, 0.33% active; AID 588814;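 active means activation above the run's mean compound activation plus 3 SD, cut at about 16% in these data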;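 further: peak over basal fluorescence ratio within a 140 s kinetic read after compound addition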
# M1 PAM parental: M1 PAM counterscreen hit in parental CHO-K1 cells; ATP EC20, Fluo-8 calcium fluorescence; 0% at ATP EC20, 100% at ATP max; activation, % at 3 µM; 360,000 tested, 0.02% active;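 active means activation above the run cutoff, the mean activation of all test compounds plus 3 SD, cut at about 40% in these data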;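 further: peak over basal fluorescence ratio in a 140 s read after ATP addition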
# An asterisk follows results filed as active; x = no result given.
SMILES,CHO-K1 Ca antag,M1 PAM,M1 antag,M1 ag parental,M1 ag,M1 PAM parental
CCC1CCCCN1C(=O)c1cc(COc2ccc3ncccc3c2)on1 (stereo not drawn),27*,-13,31,16*,-1,-7
COc1ccccc1Cn1c(=S)[nH]c2cc(C(=O)N3CCC(C(N)=O)CC3)ccc2c1=O,2,6,-6,0,-4,-14
O=C(COc1cccnc1[N+](=O)[O-])NCCc1ccc(F)cc1,-8,-3,0,0,-6,-3
CC1(C)S[C@@H]2[C@H](NC(=O)[C@H](N)c3ccccc3)C(=O)N2[C@H]1C(=O)OC1OC(=O)c2ccccc21 (stereo partly drawn),-1,-3,-13,0,-5,15
O=C(CNC(=O)c1ccccc1F)NCCc1ccccc1F,6,-10,28*,0,-3,-14
Cc1c(S(=O)(=O)Nc2ccc(Br)cc2)c(=O)n(C)c(=O)n1C,7,-15,30*,7,-4,10
COc1ccc(C(C)(C)C)cc1NS(=O)(=O)c1cccc2cccnc12,-11,32*,-7,1,0,11
Cc1ccccc1OCC(=O)OCC(=O)Nc1ncc(Cl)c(C)c1Cl,-1,19,-14,0,0,12
CCC(C(=O)NCCC(C)C)n1ccc2cc(S(=O)(=O)N3CCCCC3)ccc21 (stereo not drawn),13,-20,45*,13,1,-19
Cc1onc(-c2ccccc2)c1C(=O)NNC(=S)NC(=O)c1ccc(Br)cc1,-8,-18,7,65*,75*,-12
N#C/C(=C\c1ccccn1)c1nc2ccccc2s1,34*,-22,26,34*,28*,-12
COc1ccc(F)cc1S(=O)(=O)NC1CC(C)(C)NC(C)(C)C1,28*,-5,15,0,-4,-8
CC(C)(C)CC(=O)N1CCN(c2ccc(S(=O)(=O)N3CCOCC3)cc2[N+](=O)[O-])CC1,-4,2,0,1,1,18
Cn1c(CCN2CCCCC2)nc2cc(NC(=O)NC3CCCCC3)ccc21,-21,-10,12,0,-5,18
O=C(CCN1C(=O)c2ccccc2S1(=O)=O)NCc1ccc(F)cc1,-2,4,-9,0,-7,4
CCCCC1(c2ccc(F)cc2)NC(=O)N(CC(=O)Nc2ccc(N3CCOCC3)cc2)C1=O (stereo not drawn),-10,9,-2,8,16*,26
Cc1csc(NC(=O)C(NC(=O)c2ccccc2F)C(C)C)n1 (stereo not drawn),2,8,-6,0,-5,-3
CC1CN(C(=O)c2ccc(COc3ccccc3Br)o2)CC(C)O1 (stereo not drawn),-6,2,-9,0,-7,14
COc1cc(NC(=O)NCC2CCN(Cc3ccccc3C)CC2)cc(OC)c1OC,-16,-14,4,0,-12,-3
CCc1nc2ccc(C(=O)Nc3cccc(OCC(=O)N(C)C)c3)cn2c1N(C)Cc1cc2ccccc2s1,9,-25,50*,8,-1,-4
COCCn1nnnc1CN1CCN(C(=O)c2ccco2)CC1,-14,1,-7,1,-6,7
Cc1ccc([N+](=O)[O-])c(OCCN2CCc3ccccc3C2)c1,-4,1,1,0,-9,-8
NNc1cc([N+](=O)[O-])cc2c1C(=O)N(Cc1ccccc1)S2=O (stereo not drawn),-6,7,-3,1,1,4
O=S1(=O)CC(N2CC=CC2)CN1Cc1cn(Cc2ccccc2)nn1 (stereo not drawn),-13,x,x,1,x,6
c1ccc(-c2ncc(-c3ccn[nH]3)s2)cc1,29*,-9,10,0,-5,-16
SMILES,CHO-K1 Ca antag,M1 PAM,M1 antag,M1 ag parental,M1 ag,M1 PAM parental
Fc1ccc(N2CCN(C3=Nc4cccc5cccc3c45)CC2)cc1,-4,-34,88*,3,-14,15
CC1(C)CC(=O)C2=C(C1)c1c(ccc3ccccc13)NC2c1cc([N+](=O)[O-])cc([N+](=O)[O-])c1O (stereo not drawn),0,1,-5,9,-9,1
Cc1c(N2C(=O)/C(=C/c3ccccc3)SC2=S)c(=O)n(-c2ccccc2)n1C,4,-22,13,1,-5,8
c1ccc(-c2cnn3c(-c4ccccc4)c(-c4ccccc4)nc3n2)cc1,28*,-9,41*,31*,52*,11
CC1=C(C)CC(C(=O)Nc2ccc3c(c2)OCO3)C(C(=O)O)C1 (stereo not drawn),15,-14,6,5,-5,-1
Cc1cccc(CC(C)NC(=O)c2oc3c(F)cccc3c2C)n1 (stereo not drawn),-17,8,-17,2,-4,28
CN(C)C(=O)/C(=C\c1ccc(-c2cccc([N+](=O)[O-])c2)o1)NC(=O)c1ccccc1,-14,8,-8,2,-3,10
COc1ccc(-c2oc(NC(=O)CSc3ncn[nH]3)c(C#N)c2-c2ccc(OC)cc2)cc1,0,3,-8,0,-2,9
CC(NCc1ccc(S(N)(=O)=O)cc1)C(=O)NCc1ccccc1 (stereo not drawn),-8,10,-10,0,-8,7
COc1ccc(NC(=O)CCC(=O)N2CCC(c3ccccc3)=N2)cc1S(=O)(=O)N1CCCCC1,-18,0,-1,0,-4,-1
CC(=O)c1ccc(OCC(=O)OCC(=O)Nc2sccc2C(N)=O)cc1,9,-10,35*,17*,2,-10
c1ccc(COc2ccc(OCCCN3CCCCC3)cc2)cc1,19,-26,50*,2,-5,-7
CSCCC(NC(=O)OCc1ccccc1)NC(=O)OCc1ccccc1,12,-11,13,4,-1,2
CCC(=O)N1CCC(C)(C(=O)NCc2cccc(OC)c2)C1 (stereo not drawn),-7,1,-10,1,-5,7
CCc1ccc(NC(=O)CN2CCc3ccccc3C2)cc1,24*,4,1,0,-6,-7
O=C(NC(=S)Nc1ccc(CN2CCCCC2)cc1)c1cccc(OCc2ccccc2)c1,-5,-27,96*,2,-8,23
CCOC(=O)NNC(=O)C1CCC(C)CC1 (stereo not drawn),6,12,-11,19*,-3,9
CN(C(=O)COC(=O)C1CCN(S(=O)(=O)c2ccc3c(c2)OCCO3)CC1)C1CCCCC1,26*,-5,17,0,-6,-20
CCCC(=O)NC(=S)Nc1ccc(S(=O)(=O)Nc2ccc(OCC)cc2)cc1,6,8,14,27*,28*,34
O=C(NCCCN1CCCC1=O)c1cc2nc(-c3ccco3)cc(C(F)(F)F)n2n1,-10,10,-12,0,-5,15
